# This is a sample that favours compounds with a hit; in the whole collection about 1.1% have one here.
# Tb PFK block – qHTS Assay to Find Inhibitors of T. brucei phosphofructokinase; T. brucei PFK, ADP-Glo luminescence; Potency, µM (titrated, usually from 57.5 µM), usual class: inhibitors; 330,000 tested, 0.17% active; also: nearly all actives have a fitted effect of over 60% in size
#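 Luminescent ADP detection (ADP-Glo, two-step: ATP depletion then ADP-to-ATP conversion for luciferase) reported PFK activity after 45 min room-temperature reaction of 1.25 nM enzyme with 0.5 mM F6P and 0.1 mM ATP at pH 8.0.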
# GLS inhibitor – qHTS for Inhibitors of Glutaminase (GLS); Glutaminase kidney isoform, mitochondrial (Homo sapiens), O94925; GLS enzymatic activity, qHTS titration; Potency, µM (series often up to 45.5 µM), actives largely listed as inhibitors; 410,000 tested, 0.21% active; AID 624170, 2012
#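 hKGA in 45 mM KH2PO4 pH 8.2, 0.02% Tween-20 with pin-transferred compounds; 1 mM L-glutamine (stock) plus glutamate oxidase/HRP/Amplex Red coupling added. Fluorescence read initially and after 30 min at RT.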
# Pin1 inh – qHTS Assay to Find Inhibitors of Pin1 | Potency, µM (doses to about 115 µM), most hits filed as inhibitors | Pin1 FP peptide displacement, HiFluor488, 10 min | AID 504891, 2011 | Peptidyl-prolyl cis-trans isomerase NIMA-interacting 1 (Homo sapiens), Q13526 | 390,000 tested, 0.009% active; active = well fitted inhibition curve with a large enough effect in the polarisation, with a control signal flat, not every such curve was filed as active; inconclusive = small, poorly fitted or top-dose-only effect, or effect the other way, or a change in a side signal; inactive = no such curve, though single readings can be large or run the other way; the % refers to the polarisation
# Target sequence (Q13526 whole entry, looked up): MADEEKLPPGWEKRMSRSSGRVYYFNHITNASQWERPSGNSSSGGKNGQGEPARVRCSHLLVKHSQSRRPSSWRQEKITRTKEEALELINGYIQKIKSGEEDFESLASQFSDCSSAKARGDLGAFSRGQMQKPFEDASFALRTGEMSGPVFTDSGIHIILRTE
# VDR inhibitor – Inhibitors of the vitamin D receptor (VDR): qHTS; Vitamin D3 receptor (Homo sapiens), P11473; VDR-SRC2-3 peptide fluorescence polarization, 2 h; Potency, µM, usual class: inhibitors; 400,000 tested, 0.93% active
#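 VDR–SRC2-3 interaction, FP format. Cmpds 23 nl via pintool, brief spin, 2 h ambient incubation.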
# Tb PGK inh – qHTS Assay to Find Inhibitors of Phosphoglycerate Kinase; Phosphoglycerate kinase, glycosomal (Trypanosoma brucei brucei), P07378; PGK/GAPDH coupled, Kinase-Glo luminescence, 60 min; Potency, µM (top dose mostly 57.5 µM), most hits filed as inhibitors; 380,000 tested, 0.043% active; AID 602233, 2012; also: nearly all actives have a fitted effect of over 60% in size
# Target sequence (P07378 whole entry, looked up): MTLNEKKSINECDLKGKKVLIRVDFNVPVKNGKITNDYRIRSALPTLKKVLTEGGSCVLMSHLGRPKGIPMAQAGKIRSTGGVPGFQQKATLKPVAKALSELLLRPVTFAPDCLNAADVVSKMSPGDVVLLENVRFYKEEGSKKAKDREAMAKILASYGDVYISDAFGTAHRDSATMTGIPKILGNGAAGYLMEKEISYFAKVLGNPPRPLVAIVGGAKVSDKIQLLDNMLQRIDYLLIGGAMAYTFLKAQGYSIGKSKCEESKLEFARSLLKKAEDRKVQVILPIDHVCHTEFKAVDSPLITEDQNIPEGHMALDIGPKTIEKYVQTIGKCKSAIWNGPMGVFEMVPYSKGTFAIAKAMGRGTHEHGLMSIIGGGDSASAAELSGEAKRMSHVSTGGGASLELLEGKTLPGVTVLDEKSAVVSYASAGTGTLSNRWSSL
#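 Recombinant glycosomal PGK reaction used 1,3-bisphosphoglycerate generated in-well by GAPDH (100nM final) in 100mM TEA pH 7.6, 5mM MgCl2, 0.01% Tween-20. After 60 minutes at room temperature, ATP was read by Kinase-Glo Plus luminescence end-point.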
# A number is an active result; n = inactive; u = inconclusive; x = no result shown; ! = repeats disagree. Unless noted, calls follow the shape of the dose curve; as a rule, active = well fitted curve in the direction sought with a large enough effect; inconclusive = small, poorly fitted or top-dose-only effect, or another doubt; inactive = no such curve, though single readings can be large; an effect the other way counts as inactive or inconclusive.
SMILES,Tb PFK block,GLS inhibitor,Pin1 inh,VDR inhibitor,Tb PGK inh
O=C1O[C@H](CN2CCOCC2)CN1/N=C\c1ccc([N+](=O)[O-])o1,x,n,x,28µM,x
Cc1ccccc1-c1nc(CS(=O)(=O)CC(=O)NCc2cccc(Cl)c2)c(C)o1,x,n,n,n,n
COc1cc(/C=C(\C#N)C(=O)Nc2cccc3ncccc23)ccc1O,n,x,x,x,x
c1ccc(C[C@H]2CN=C(Nc3ccccc3)N2CC2CCCC2)cc1,x,n,x,x,x
O=C(/C=C/c1ccccc1)c1cc(Br)ccc(=O)c1O,n,n,u,22µM,n
CCNc1ccc(Br)cc(C(=O)/C=C/c2ccc3c(c2)OCO3)c1=O,n,n,n,89µM,n
O=C(O)c1ccccc1-c1ccccc1C(=O)Nc1ccc(F)cc1,n,n,n,n,n
O=C(/C=C/c1ccc(O)cc1)c1ccccc1O,x,x,x,5.6µM,x
O=C(NCCc1ccccc1Cl)c1ccc2c(c1)nc1n2CCOC1,x,n,n,n,n
Cc1ccc(O)c(CP(=O)(c2ccccc2)c2ccccc2)c1,n,n,n,n,n
Cc1cc(N2C(=O)C(O)=C(C(=O)c3ccco3)C2c2cccc(O)c2)no1 (stereo unspecified),n,n,n,n,n
CCOc1cc(/C=C2\CN(CC)C/C(=C\c3ccc(O)c(OCC)c3)C2=O)ccc1O,n,12.6µM,n,u,n
Brc1cccc(-c2cnn3c(-c4ccccc4)cc(-c4ccccc4)nc23)c1,x,n,u,n,n
Nn1cc(Br)c(=O)[nH]c1=O,x,x,x,n,x
CC1Sc2ccc(C(=O)NCc3ccccn3)cc2NC1=O (stereo unspecified),u,n,n,79.4µM,n
Cc1ccc(S(=O)(=O)N2CCN(c3nc(C(N)=O)nc4ccccc34)CC2)cc1,x,x,n,n,x
O=C(/C=C/c1ccc2c(c1)OCO2)c1cccnc1,n,n,n,u,n
O=C1NN(c2ccccc2)C(=O)/C1=C/c1coc2ccccc2c1=O,n,n,u,39.8µM,n
CCOc1ccc(S(=O)(=O)N2CCN(c3nc(-c4ccccc4)nc4ccccc34)CC2)cc1OCC,x,x,n,n,x
CN(Cc1cccs1)c1ncnc2ccc(-c3ccc4cn(C)nc4c3)cc12,x,x,n,x,x
Cc1cccc(CS(=O)(=O)CC2Nc3ccc(C(=O)NCc4ccccc4)cc3NC2=O)c1 (stereo unspecified),x,10µM,n,n,n
O=[N+]([O-])c1ccc(Cl)c(S(=O)(=O)Nc2cccc(S(=O)(=O)NC3=NCCC3)c2)c1,n,n,n,79.4µM,n
CN(Cc1cc(Cl)cc(Cl)c1)CC(C(=O)c1ccccc1)c1ccccc1 (stereo unspecified),x,n,n,n,n
Fc1ccc(Nc2ncnc3onc(-c4ccc(Cl)cc4)c23)cc1Cl,x,n,n,n,n
COc1ccccc1-c1ccc2ncnc(N(C)Cc3ccco3)c2c1,x,x,x,44.7µM,x
SMILES,Tb PFK block,GLS inhibitor,Pin1 inh,VDR inhibitor,Tb PGK inh
N#C/C(=C\c1cccc(Br)c1)C(=O)N1CCCCC1,n,n,n,50µM,n
Cc1ccc(-c2nnc(N3CCC(C(N)=O)CC3)s2)cc1,x,x,n,x,x
CCON1C(=O)C2(CCCCC2)C(=O)C12C=CCCC2 (stereo unspecified),x,n,n,n,n
CC1OC(CC(=O)O)CC2=C1C(=O)c1c(O)cccc1C2=O (stereo unspecified),x,u,x,10µM,n
O=C(O)C(Cc1ccccc1)n1cccc1 (stereo unspecified),n,13µM,n,n,n
CCCCCCCCCCCCCCCCCC(=O)OCCO,x,n,x,x,x
COc1ccc(CNC(=O)c2cccn2-c2nnc(N3CCCC3)s2)c(OC)c1,x,n,n,n,n
O=C(Cn1cnc2sc(-c3ccccc3)cc2c1=O)NCc1ccco1,n,u,n,u,12.6µM
COc1ccc(N=Cc2c(O)n(-c3cccc(C)n3)c(=O)c3ccccc23)cc1,n,n,n,n,n
Cc1ccc(C(C2=C(O)CC(C)(C)CC2=O)C2C(=O)CC(C)(C)CC2=O)o1 (stereo unspecified),u,n,n,50.1µM,n
Cn1ncc2c(Nc3cc(C(F)(F)F)ccc3Cl)ncnc21,x,n,n,n,n
COc1ccc2ccc3c(c2c1)N=CC1(O3)N(C)c2ccccc2C1(C)C (stereo unspecified),n,n,n,50µM,x
Cc1cc(C)c(NC(=O)CN2C(=O)c3cccnc3Oc3ccc(C)cc32)c(C)c1,x,u,n,n,n
CCOc1cc(C=NN2CCCCCC2)ccc1O,x,11.2µM,n,n,n
O=C1C=C(NCCc2cc(Br)c(O)c(Br)c2)C(=O)c2ncccc21,x,n,u,31.6µM,n
CN(C)c1ccc(N=Cc2nc(-c3ccccc3)oc2OC(=O)c2cccc(Br)c2)cc1,n,n,n,u,n
CCN(CC)CCC(=O)N1C/C(=C/c2ccccc2)C(=O)/C(=C\c2ccccc2)C1,x,n,n,45µM,n
CC(=O)Nc1ccc(S(=O)(=O)NN=CCCc2ccccc2)cc1,x,n,n,n,n
CN(C)CC(C(=O)c1ccccc1)c1ccccc1 (stereo unspecified),n,n,n,50µM,n
O=C(Nc1nc(=O)n(C(=O)C2CC2)s1)c1ccccc1,n,n,n,50µM,n
COc1ccc(OC)c([C@@H]2Nc3ccc(C(=O)O)cc3[C@@H]3C=CC[C@@H]32)c1,x,u,u,n,n
CCc1ccc(CNC(=O)c2ccc3c(c2)nc2n3CCOC2)cc1,x,n,n,n,n
CC(C)=CCc1c2c(c(O)c3c(=O)c(O)c(-c4ccccc4)oc13)C=CC(C)(C)O2,x,x,x,n,x
Cc1ccc(NC(=O)CN2C(=O)S/C(=C\c3cc(C)n(-c4ccc(C(=O)O)cc4)c3C)C2=O)cc1,n,n,u,n,n
Cc1ccn2c(NC(C)(C)C)c(-c3cccs3)nc2c1,n,6.3µM,n,n,n
SMILES,Tb PFK block,GLS inhibitor,Pin1 inh,VDR inhibitor,Tb PGK inh
O=C(CSc1ccccc1)NCC1(N2CCCCC2)CCCCC1,n,n,n,n,n
CN(C)C(=O)c1ccc(Nc2nnc(-c3ccc(O)cc3)c3ccccc23)cc1,n,11.2µM,n,n,n
COc1ccc2c(c1OC)C(=O)N1C2SC(C)(C)[C@H]1C(=O)NCC(C)C (stereo partly specified),n,n,n,n,n
Fc1ccc(NC(=S)NCc2ccccc2)cc1,n,n,n,n,n
O=C(C1=C(O)C(=O)N(c2nc3ccc(Cl)cc3s2)C1c1ccco1)c1ccco1 (stereo unspecified),n,18µM,u,u,n
Oc1ccccc1C=NN1CCCCCC1,x,u,n,n,n

# Screening data as filed in PubChem.
